PubChem BioAssay (NCI)
This is part of a sample that, as a whole, favours compounds with a hit. Of some 83,000 tested, about 20% had one in any assay.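 96-well plates, one dose, 48 hours. Percent growth reported; active if below 10.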 Unmarked numbers belong to inactive results. The source made the active and inactive calls.

Columns and labels:
Assay in all cases: NCI-60 one-dose screen, 48 h (100 = growth as untreated, 0 = no growth, -100 = all killed)
Details in all cases: 10 µM unless noted
[1] = tested on: NCI-H23 lung
[2] = tested on: NCI-H226 lung
[3] = tested on: NCI-H322M lung
[4] = tested on: HOP-62 NSCLC
[5] = tested on: NCI-H460 lung
[6] = tested on: HOP-92 NSCLC
[7] = tested on: NCI-H522 lung
[8] = tested on: A549/ATCC NSCLC
[9] = tested on: 786-0 renal
[10] = tested on: COLO 205 colon

SMILES	growth [1]	growth [2]	growth [3]	growth [4]	growth [5]	growth [6]	growth [7]	growth [8]	growth [9]	growth [10]
O=C1/C(=C/c2ccc(F)cc2)C=C(c2ccccc2)N1CCc1ccccc1	70.8%	51.9%	65.6%	-3.68% (active)	61.3%	7.45% (active)	42.9%	40.8%	27.6%	71.9%
O=c1ccn2nc3ccccc3c2[nH]1	94.6%	91.3%	97.8%	88.4%	109%	71.2%	91.9%	116%	99.2%	124%
NC[C@H](O)c1ccc(O)c(O)c1	98.8%	109%	110%	105%	103%	65.8%	102%	109%	108%	109%
COc1ccc(NC(=O)c2nc(-c3cc(OC)c(OC)c(OC)c3)n(-c3cccc4ccccc34)n2)cc1OC	45.4%	44.9%	44.8%	42.1%	49.6%	46.4%	21.8%	50.6%	31.8%	37.1%
COc1ccccc1CNCCCN1C(=O)c2ccc3c4c(ccc(c24)C1=O)C(=O)N(CCCNCCCCN)C3=O	-38.6% (active)	-56.5% (active)	-10.1% (active)	-31% (active)	-46.2% (active)	-16% (active)	-84% (active)	-65% (active)	0.16% (active)	-81.5% (active)
N/C(=N/N=C/c1ccccc1)N/N=C\c1ccccc1	66.6%	81%	85.2%	76.5%	39.8%	57.1%	56.8%	59%	56.2%	67.7%
CC/C=C\C[C@H](O)C/C=C1/C(=O)C=C[C@@H]1C/C=C\CCCC(=O)OC	-7.41% (active)	-34.5% (active)	29.3%	-32% (active)	-46.3% (active)	-20.5% (active)	-69.6% (active)	-21.4% (active)	-49.6% (active)	-52.1% (active)
CCc1ccccc1-n1c(-c2ccc(Cl)cc2)cc(-c2ccc(Cl)cc2)c(C#N)c1=O	94.2%	97.4%	83.7%	107%	93.9%	72.4%	78.1%	94.7%	98%	89.4%
CC1(C)OC2C(CO[Si](C)(C)C(C)(C)C)OC(n3c(I)c(C#C[Si](C)(C)C)c(=O)[nH]c3=O)C2O1 (stereo not given)	76.9%	103%	106%	99.1%	106%	98.8%	90%	94.9%	93.9%	111%
COc1ccc(-c2nc3c(N)c(CO)c(C)nc3o2)cc1	86.6%	41.2%	92.5%	90.3%	108%	116%	91.6%	92.4%	95.5%	109%
Cc1cccc(Cc2cnc(NC(=O)/C=C/c3ccco3)s2)c1	28.2%	50.3%	37.8%	23.7%	3.34% (active)	78%	-12% (active)	20%	36%	2.49% (active)
COc1ccc(N=Nc2ccc(O)c(=O)cc2)cc1	2.37% (active)	4.29% (active)	25.2%	19.1%	2.64% (active)	19.4%	0.606% (active)	5.6% (active)	19.5%	26.3%
COc1ccc(NC(=O)CSc2nc(C)c(C(C)=O)n2-c2ccc([N+](=O)[O-])cc2)cc1	88.2%	89%	92.7%	95.7%	103%	112%	88.9%	90.6%	83.9%	102%
O=[N+]([O-])c1ccc(-c2cc(-c3ccc(Nc4nc(Nc5ccc(Cl)cc5)nc(Nc5ccc(Cl)cc5)n4)cc3)no2)cc1	84.1%	109%	88.4%	87.4%	95.9%	66.1%	80.9%	88.6%	89.7%	95.4%
